Only a selection was taken, and hits are over-represented in it overall.
Artemis endo inh – blocks endonuclease activity of human Artemis; AID 686954; 0.78% of 30,000 active; inhibition, % at 10 µM; Q96SD1; recombinant Artemis, quenched FAM hairpin cleavage fluorescence;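 active means at 10 µM dose, at least 30% inhibition, measured as corrected fluorescence normalized to stimulator and neutral control wells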
Target sequence (Q96SD1 whole entry, looked up): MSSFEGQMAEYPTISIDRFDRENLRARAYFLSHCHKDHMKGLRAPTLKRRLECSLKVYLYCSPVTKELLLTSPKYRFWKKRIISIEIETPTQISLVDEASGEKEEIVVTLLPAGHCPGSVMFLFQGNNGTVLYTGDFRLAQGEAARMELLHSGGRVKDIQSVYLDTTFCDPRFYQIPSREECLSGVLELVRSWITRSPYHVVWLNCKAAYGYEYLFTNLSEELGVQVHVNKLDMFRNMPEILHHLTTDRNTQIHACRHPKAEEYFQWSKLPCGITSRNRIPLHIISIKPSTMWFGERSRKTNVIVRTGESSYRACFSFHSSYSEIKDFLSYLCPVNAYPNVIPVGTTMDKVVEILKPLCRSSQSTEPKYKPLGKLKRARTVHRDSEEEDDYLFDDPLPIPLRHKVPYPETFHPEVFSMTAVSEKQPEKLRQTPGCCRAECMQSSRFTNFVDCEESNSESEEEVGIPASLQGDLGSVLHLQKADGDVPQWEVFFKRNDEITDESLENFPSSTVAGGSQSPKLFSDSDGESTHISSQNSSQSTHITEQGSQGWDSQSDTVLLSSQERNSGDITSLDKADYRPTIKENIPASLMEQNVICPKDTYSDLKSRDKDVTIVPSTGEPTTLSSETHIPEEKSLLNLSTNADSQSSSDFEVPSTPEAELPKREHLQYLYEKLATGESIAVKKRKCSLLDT
Starred values were filed as active, the others as inactive.

SMILES | Artemis endo inh
O=C(Nc1ccncc1)c1ccc2c(c1)C(=O)N(C1CCCCC1)C2=O | -0.3
Cc1ccc(C)c(S(=O)(=O)Nc2ccc3scnc3c2)c1 | 3.5
CN(c1ncc(C(F)(F)F)cc1Cl)n1cc(C(N)=O)c2ccccc2c1=O | 2.7
O=C(Nc1cccc(F)c1)C1CCN(C(=O)c2ccccc2Cl)CC1 | 6.6
CC(C)C(=O)Nc1ccc(N2CCCC2)cc1 | 8.4
Cc1nn(Cc2ccccc2)c2sc(C(=O)N3CCN(Cc4ccc5c(c4)OCO5)CC3)cc12 | 7.8
C=CCOC(=O)C(C#N)c1nc2ccccc2nc1N1CCN(Cc2ccccc2)CC1 (stereo unspecified) | 8.7
COc1cccc(OC)c1-c1nn2c(-c3cc(-c4ccccc4)n[nH]3)nnc2s1 | 80.2*
Cc1cc(NC(=O)NC2CCCN2S(=O)(=O)c2ccc(Cl)cc2)no1 (stereo unspecified) | 12.7
CCOc1nc(CC)nc(NC(=O)NS(=O)(=O)c2ccccc2Cl)n1 | -5.1
CCOc1cc2c(C#N)c(N3CCOCC3)nc(N)c2c(N)n1 | 29.0
CCc1cc2c(=O)c(-n3cnc4ccccc43)coc2cc1O | 14.6
Cc1[nH]c2ccc(Br)cc2c(=O)c1CN1CCOCC1 | -4.0
Nc1[nH]n2c(=O)cc(-c3ccccc3)nc2c1N=Nc1ccccc1 | 47.3*
Cc1ccc(/C=C/C(=O)O)cc1S(=O)(=O)N(CCO)CCO | 2.0
COc1nc(C)nc2c1sc(=S)n2C | 4.8
c1ccc2c(N3CCCC3)nc(-c3ccncc3)nc2c1 | 3.2
COc1ccc(/C=N/NC(=O)Cc2csc(Nc3cccc(C(F)(F)F)c3)n2)cc1C | 8.5
O=C(COC(=O)c1cc(-c2ccc(Cl)s2)nc2ccccc12)NCc1ccco1 | 32.1*
Cc1cc(C)c(C(=O)C2OC(=O)C(C)(C)C(=O)C2(C)C)c(C)c1 (stereo unspecified) | 3.7
N#CC1=C(N)Oc2n[nH]c(-c3cccs3)c2C1c1ccoc1 (stereo unspecified) | 38.6*
CCCc1cc(C(=O)N/N=C/c2ccc(C)o2)c2ccccc2n1 | -3.5
Cc1ccc(S(=O)(=O)CC(=O)N(C)C)cc1 | -5.6
O=C(Nc1nc(-c2cccs2)c(-c2ccccc2)s1)c1ccco1 | 10.6
CC(=O)NC(c1ccco1)c1ccc2cccnc2c1O (stereo unspecified) | -3.4
SMILES | Artemis endo inh
O=C(Nc1ncc2c(n1)CC(c1ccco1)CC2=O)c1ccccc1 (stereo unspecified) | -3.2
Cc1cc(-c2nnc3sc(-c4ccc(Cl)cc4Cl)nn23)n[nH]1 | 6.2
COc1ccc2c(c1)N(C)C(=O)CC(c1ccccc1)=N2 | 3.2
Cc1ccc2[nH]c(=O)c(CN(Cc3ccc4c(c3)OCO4)Cc3nnnn3Cc3ccco3)cc2c1 | 35.1*
Cc1cc(C)n(-c2nc(NCCO)c3c4c(sc3n2)CCCC4)n1 | -1.6
O=C(NC(=S)Nc1ccc2[nH]ncc2c1)c1ccccc1 | -1.8
Cc1cccc(Nc2nnc(-c3ccc(C(=O)N4C[C@H]5C[C@H](C4)c4cccc(=O)n4C5)cc3)c3ccccc23)c1 | 15.0
CCC(C)(C)NC(=O)C(c1ccc(OC)cc1)N(Cc1cccs1)C(=O)CCC(=O)Nc1cc(C)on1 (stereo unspecified) | 3.6
C=CCOC(=O)Nc1c(C(=O)OC)[nH]c2ccc(Cl)cc12 | 15.7
CN1CCCCc2c1[nH]c1ccccc1c2=O | -2.2
CCOC(=O)Cc1cc(=O)n2[nH]c(C)c(-c3ccc(OC)cc3)c2n1 | 4.7
CCC(C)N(NC(C)=O)c1nc(Cl)nc(NC(C)(C)C)n1 (stereo unspecified) | -8.1
Clc1ccc(-c2nnc3sc(-c4ccc(Br)o4)nn23)cc1 | -64.4
COc1ccccc1N/C(N)=N/c1nc(CSc2ccc(C)cc2)cc(=O)[nH]1 | 30.3*
Cc1cc(NC(c2ccc(Cl)cc2)c2ccc3cccnc3c2O)no1 (stereo unspecified) | 10.2
O=C1C(Nc2ccccc2)=C(N2CCCCC2)C(=O)c2ccccc21 | 39.2*
CCOc1cc(/C=C2\N=C(SC)SC2=O)cc([N+](=O)[O-])c1OC(C)=O | 33.4*
C=CCSC1=N/C(=C\c2ccc(C)o2)C(=O)S1 | 1.8
CCO/C(C)=N/n1c2nc3ccccc3nc2c2c(=O)n(C3CCCC3)c(C)nc21 | 3.1
CSC1=N/C(=C\c2ccc(C)o2)C(=O)S1 | 7.5
Cc1ccc(C(=O)Nc2nc3nc(-c4ccccc4)cc(=O)n3[nH]2)cc1 | 3.2
CC1(C)Cc2c(cnn2-c2ccccc2)-c2c1c1ccccc1n2CC(O)CBr (stereo unspecified) | 2.8
CC(C)Oc1cccc(C(=O)NC(=S)Nc2cccc(C(F)(F)F)c2)c1 | 0.1
Oc1ccc(Cl)cc1C(C#Cc1ccccc1)N1CCOCC1 (stereo unspecified) | 0.6
CN(/C(=N\S(=O)(=O)c1ccccc1)C(F)(F)F)c1ccccc1 | -5.0
SMILES | Artemis endo inh
Cc1csc(Sc2ccc([N+](=O)[O-])cc2C(=O)OCC(=O)NC(=O)NC(C)(C)C)n1 | 12.5
C=CCSC1=N/C(=C\C=C\c2ccco2)C(=O)S1 | 14.7
CC(C)(C)NC(=O)c1cccc(NC(=O)CSc2ccccc2)c1 | 9.1
c1ccc(-c2nnc3sc(-c4csc5c4CCCC5)nn23)cc1 | 32.2*
CSc1nnc2c3cc(C)ccc3n(Cc3ccccc3)c2n1 | 37.3*
O=S1(=O)C=C(SCc2cccc(Cl)c2)Nc2ccccc21 | -0.3
O=C(O)c1cc(-c2ccco2)nc2ccc(Br)cc12 | 42.3*
CC(=O)c1sc2nc(-c3cccs3)cc(C(F)(F)F)c2c1N | -5.8
COc1cccc(C2(CSc3nnc(-c4cc(OC)c(OC)c(OC)c4)o3)OCCO2)c1 | -3.1
O=C(O)C(=O)/C(=C\c1ccccc1)c1ccc2ccccc2n1 | -8.4
CCCCOc1cccc(C(=O)Nc2ccc(N3CCN(CC)CC3)cc2)c1 | 4.5
O=C(O)C(=O)/C(=C\c1cccc2ccccc12)c1ccc2ccccc2n1 | 30.5*
CCOC(=O)c1c(N2C(=O)Nc3cc(Cl)c(Cl)cc3N2O)sc2c1CCCCC2 | 19.3
COC(=O)c1sccc1NC(=O)c1cc(-c2ccc(C)cc2C)nc2ccccc12 | -1.2
COc1ccc(-c2nc3c(c(=O)n(C)c(=O)n3C)n2CC2CC(c3ccccc3)=NO2)cc1OC (stereo unspecified) | -2.1
CN1CCN(CCC(=O)Nc2ccc3c(c2)OCO3)CC1 | 1.9
O=C(CSc1ncn[nH]1)Nc1ccc(Cl)c(Cl)c1 | 0.5
CCN1CCCC1CNS(=O)(=O)c1ccc(C(=O)Nc2ccccc2)cc1 (stereo unspecified) | 2.1
Cc1cc(C)n(-c2cc(N3CCN(C(=O)c4cccc(F)c4)CC3)ccc2[N+](=O)[O-])n1 | 7.6
CCCn1c2ccccc2c2nnc(SC(CC)C(=O)Nc3cc(C)on3)nc21 (stereo unspecified) | 0.8
CCOC(=O)C1CCCN(C(=O)Cc2ccc(Cl)cc2)C1 (stereo unspecified) | -1.8
COC1(OC)N=C(NC(=O)Nc2ccccc2)C2(C#N)C(c3ccccc3)C12C#N (stereo unspecified) | -9.4
Cc1cccc(NC(=O)c2sc3nc4c(c(-c5cccs5)c3c2N)CN(C)CC4)c1 | 40.4*
CCOc1c(OC(C)=O)ccc(/C=C2\N=C(SCC)SC2=O)c1[N+](=O)[O-] | 30.1*
CCCOC(=S)Nc1ccccc1 | 1.0
SMILES | Artemis endo inh
Cc1cc(C)n(-c2nc(NCCCO)c3c4c(sc3n2)CCCC4)n1 | 32.8*
COc1ccc(/C=N/NC(=O)c2nc(-c3ccccc3)cc(-c3ccccc3)n2)cc1 | 35.3*
Cc1cc(C)n(-c2nc(NC(C)(C)C)nc(NC(C)(C)C)n2)n1 | -4.3
COc1ccc(OC)c2[nH]c(=O)c(CCNC(=O)CC(C)C)cc12 | -4.4
COc1cccc(Nc2nc(NCCO)c3ccccc3n2)c1 | -7.2
COc1cccc(-c2nc(-c3ccc(NC(=O)c4cccs4)cc3)no2)c1 | -1.0
